Source: the supplement of paper PMC7380943
Counter-ions that a name gives are not always drawn.

System: CLZ3 (HCA2 human fibroblast dual HR-NHEJ reporter)
Experiment: HR repair efficiency (tdTomato+ cells) relative to control (log10 fold); higher = more homologous recombination
Settings: 5 µM; doxycycline 0.5 ug/mL
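Further: compound given one day before doxycycline, which switches on I-SceI endonuclease expression to create double-strand breaks within the integrated reporter.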

Row | SMILES | HR repair efficiency (log10)
1 | C/C=C/c1cc(OC)c2c(c1)C(C)C(c1ccc(O)c(OC)c1)O2 (centres undefined) [Dehydrodiisoeugenol] | -0.0825
2 | COc1ccc2c(c1O)-c1c(O)c(OC)cc3c1[C@H](C2)[N+](C)(C)CC3 [Magnoflorine hydrochloride] | -0.0478
3 | COc1c(O)cc2c(c1O)[C@@H]1O[C@H](CO)[C@@H](O)[C@H](O)[C@H]1OC2=O [Bergenin] | -0.0334
4 | O=c1cc(-c2ccccc2)oc2cc(O)cc(O)c12 [Chrysin] | -0.15
5 | c1ccc2c(c1)OC1c3ccccc3OCC21 (centres undefined) [Pterocarpan] | -0.0555
6 | COc1cc(O)c(CC=C(C)C)c(O)c1C(=O)/C=C/c1ccc(O)cc1 [Xanthohumol] | 0.0483
7 | O=c1c(-c2ccc(O)cc2)coc2cc(O)ccc12 [Daidzein] | -0.15
8 | C[C@@H]1O[C@@H](O[C@H]2[C@H](O[C@H]3CC[C@@]4(C)[C@@H](CC[C@]5(C)[C@@H]4CC=C4[C@@H]6CC(C)(C)CC[C@]6(C(=O)O)CC[C@]45C)[C@]3(C)CO)OC[C@H](O)[C@@H]2O)[C@H](O)[C@H](O)[C@H]1O [α-Hederin] | -0.192
9 | Oc1cc(O)c2c(c1)O[C@H](c1ccc(O)c(O)c1)[C@H](O)C2 [Epicatechin (EC)] | -0.306
10 | C[N+](C)(C)C[C@H](O)CC(=O)[O-] [L-Carnitine] | 0.0663
11 | COc1ccc(/C=C/c2cc(O)cc(O[C@@H]3O[C@H](CO)[C@@H](O)[C@H](O)[C@H]3O)c2)cc1 [Desoxyrhaponticin] | 0.245
12 | Cc1ccc(C(C)C)c(O)c1 [Thymol] | 0.0691
13 | CC(/C=C/C=C(\C)C(=O)O[C@@H]1O[C@H](CO[C@@H]2O[C@H](CO)[C@@H](O)[C@H](O)[C@H]2O)[C@@H](O)[C@H](O)[C@H]1O)=C\C=C\C=C(C)\C=C\C=C(/C)C(=O)O[C@@H]1O[C@H](CO[C@@H]2O[C@H](CO)[C@@H](O)[C@H](O)[C@H]2O)[C@@H](O)[C@H](O)[C@H]1O [Crocin] | 0.0109
14 | Cc1c(O)c(C)c2c(c1O)C(=O)C[C@@H](c1ccc(O)cc1)O2 [Farrerol] | 0.437
15 | COC(=O)[C@@]1(C)CC[C@]2(C(=O)O)CC[C@]3(C)C(=CC[C@@H]4[C@@]5(C)C[C@H](O)[C@H](O)[C@@](C)(CO)[C@@H]5CC[C@]43C)[C@@H]2C1 [Phytolaccagenin] | 0.0241
16 | O=C(O)/C=C/c1ccccc1 [Cinnamic Acid] | 0.0721
17 | OC[C@H]1OC(O)[C@@H](O)[C@@H](O)[C@@H]1O (some centres undefined) [Mannose] | 0.0481
18 | CCC/C=C1\OC(=O)C2=C1CCC1C3C=C4C(=O)O/C(=C\CCC)C4(CC3)C21 (centres undefined) [Levistilide A] | 0.0314
19 | COc1c(O[C@@H]2O[C@H](C(=O)O)[C@@H](O)[C@H](O)[C@H]2O)cc(O)c2c(=O)cc(-c3ccccc3)oc12 [Wogonoside] | -0.00302
